# Out of some 66,000 compounds screened, about 960 (1.5%) showed an effect of 50% or more. Only a selection was taken, and strong results are over-represented in it overall.
# Tested on: Trypanosoma brucei
# Assay: Trypanosoma brucei 72 hour study
# Assay type: functional, organism-based
# Set-up: scale not given: in the data most compounds retested in dose-response had high values
smiles,measurement,setting,value
CCc1nccn1CCNC1CCN(c2nc3ccc(Cl)cc3s2)CC1,Percent Effect,"30.3 µM, […]",100.4%
CCS(=O)(=O)CCNC1CCN(c2nc3ccc(Cl)cc3s2)CC1,Percent Effect,"30.3 µM, […]",67.3%
Clc1ccc2nc(N3CCC(NCCCC4CCOC4)CC3)sc2c1 (stereo not drawn),Percent Effect,"30.3 µM, […]",69.37%
Cn1ccnc1SCCNC1CCN(c2nc3ccccc3s2)CC1,Percent Effect,"30 µM, 30.03 µM",-14.43%
CCCc1cc(NCCCC2CCOC2)n2nccc2n1 (stereo not drawn),Percent Effect,"30.3 µM, […]",14.64%
Cc1n[nH]c(SCCNC2CCN(c3nc4ccccc4s3)CC2)n1,Percent Effect,"30 µM, 30.03 µM",-5.585%
Cc1csc2c(N3CCC(NCCCC4CCOC4)CC3)ncnc12 (stereo not drawn),Percent Effect,"30 µM, 30.03 µM",-28.35%
Cc1csc2c(N3CCC(NCCc4ccnn4C)CC3)ncnc12,Percent Effect,"30 µM, 30.03 µM",-26.9%
CCCc1cc(CNC2CCN(c3nc4ccccc4s3)CC2)on1,Percent Effect,"30 µM, 30.03 µM",-8.839%
Cc1nc(NC(=O)c2c(-n3cnnn3)sc(C)c2C)sc1C,Percent Effect,"30 µM, 30.03 µM",-45.39%
O=C(O)C(F)(F)F.O=C(O)C(F)(F)F.c1cncc(OCc2noc3c2CN(Cc2ccco2)CC3)c1,Percent Effect,"30 µM, 30.03 µM",-42.06%
Cc1noc(C)c1CN1CCn2cc(CN3CCCCC3)nc2C1.O=C(O)C(F)(F)F,Percent Effect,"30.3 µM, […]",-9.044%
CCN1CCN(C(=O)c2cc(-c3cccn3C)n[nH]2)[C@H]2CS(=O)(=O)C[C@H]21,Percent Effect,"30 µM, 30.03 µM",-16.48%
CC(C)N1CC[C@H]2[C@H](C[C@@H](Cn3cncn3)N2c2nccs2)C1.O=C(O)C(F)(F)F.O=C(O)C(F)(F)F,Percent Effect,"30.3 µM, […]",-43.04%
COc1cccc(CN(Cc2ncc[nH]2)Cc2ccco2)c1.O=C(O)CC(O)(CC(=O)O)C(=O)O,Percent Effect,"30.3 µM, […]",-10.96%
Cc1ccc([C@]2(O)CC[C@H]3CN(Cc4ccc(Cl)cc4Cl)C[C@H]32)nc1,Percent Effect,"30.3 µM, […]",-1.046%
CSc1ccc(CN2C[C@@H]3CC[C@@](O)(c4ccc(C)cn4)[C@@H]3C2)cc1,Percent Effect,"30.3 µM, […]",79.51%
Cc1ccc([C@]2(O)CC[C@H]3CN(Cc4cc(C)c(O)c(C)c4)C[C@H]32)nc1.O=C(O)CC(O)(CC(=O)O)C(=O)O,Percent Effect,"30.3 µM, […]",27.71%
CN1CC2(CCCN(Cc3nnc(-c4ccccc4)o3)CC2)OC1=O (stereo not drawn),Percent Effect,"30 µM, 30.03 µM",-20.69%
CCN(CC)C(=O)c1nnn(Cc2ccccc2)c1OC,Percent Effect,"30 µM, 30.03 µM",61.55%
CCNC(=O)c1nnn(Cc2ccccc2)c1OC,Percent Effect,"30 µM, 30.03 µM",40.11%
COCCNC(=O)c1nnn(Cc2ccccc2)c1OC,Percent Effect,"30.3 µM, […]",3.67%
CCc1nnc(SC2CCCN(c3cccc(F)c3)C2=O)n1C (stereo not drawn),Percent Effect,"30 µM, 30.03 µM",-37.32%
CCOCC1CN(CCN(C)C)Cc2cnn(CC3CCCC3)c21.O=C(O)C(F)(F)F.O=C(O)C(F)(F)F (stereo not drawn),Percent Effect,"30 µM, 30.03 µM",-10.76%
Cc1ccc(C(=O)N2CC[C@@H](N(C)C)[C@@H]2Cc2cnn(C)c2)cn1.O=C(O)C(F)(F)F.O=C(O)C(F)(F)F,Percent Effect,"30.3 µM, […]",-478.3%
OCC1(CCOc2ccccc2)CCCN(c2ccc(Cl)cn2)C1 (stereo not drawn),Percent Effect,"30 µM, 30.03 µM",-34.7%
N#Cc1cccc(N2CCCC(CO)(CCOc3ccccc3)C2)n1 (stereo not drawn),Percent Effect,"30 µM, 30.03 µM",-42.71%
CC(=O)c1ccc(N2CCCC(CO)(Cc3ccccc3F)C2)nc1 (stereo not drawn),Percent Effect,"30 µM, 30.03 µM",-24.14%
CC(=O)c1ccc(N2CCCC(CO)(CCOc3ccccc3)C2)nc1 (stereo not drawn),Percent Effect,"30 µM, 30.03 µM",71.93%
Nc1nccc(N2CCCC(CO)(CCOc3ccccc3)C2)n1 (stereo not drawn),Percent Effect,"30 µM, 30.03 µM",82.96%
CC(=O)c1ccc(N2CCCC(CO)(CCc3ccccc3)C2)nc1 (stereo not drawn),Percent Effect,"30 µM, 30.03 µM",50.39%
N#Cc1ccc(N2CCCC(CO)(CCOc3ccccc3)C2)nc1 (stereo not drawn),Percent Effect,"30 µM, 30.03 µM",-38.44%
CC(=O)c1ccc(N2CCCC(CO)(Cc3ccccc3C)C2)nc1 (stereo not drawn),Percent Effect,"30 µM, 30.03 µM",-6.304%
CC(=O)c1ccc(N2CCC(CO)(CCOc3ccccc3)CC2)nc1,Percent Effect,"30 µM, 30.03 µM",16.6%
O=C(O)C(F)(F)F.O=C1CCCN1Cc1ncn2c1CN(C(=O)N1CCCC1)CCC2,Percent Effect,"30.3 µM, […]",-52.13%
Cc1occc1C(=O)N1CCC2(CCCN(c3ncc(F)cn3)C2)C1.O=C(O)C(F)(F)F (stereo not drawn),Percent Effect,"30.3 µM, […]",-25.24%
O=C(NCCCNc1ccc(C(F)(F)F)cn1)c1ccc2c(c1)OCO2,Percent Effect,10 µM,-42.23%
O=C(O)C(F)(F)F.O=C1COC2(CCN(Cc3cccs3)CC2)CN1c1ccsc1,Percent Effect,"30 µM, 30.03 µM",3.746%
c1nc(N2CCc3[nH]cnc3C2)c2cc[nH]c2n1,Percent Effect,"30 µM, 30.03 µM",75.2%
Cc1ncc2c(n1)CN(c1ncnc3[nH]ccc13)CC2,Percent Effect,"30 µM, 30.03 µM",-13.69%
CNCCNc1nccc(-c2cn(C)nc2C)n1,Percent Effect,"30.3 µM, […]",-7.529%
Fc1ccc(-c2cnc(C3CCNCC3)cn2)cc1,Percent Effect,"30.3 µM, […]",58.37%
COc1ccc(C2Nc3cc(Cl)ccc3C3=NCCN32)cc1CO (stereo not drawn),Percent Effect,"30.3 µM, […]",83.77%
CNc1nc(C2CCCN2C(C)=O)nc2c1CN(CCO)CC2.O=CO (stereo not drawn),Percent Effect,"30.3 µM, […]",20.17%
COC1COC2(CCN(Cc3ccccc3C)CC2)C1.O=C(O)C(F)(F)F (stereo not drawn),Percent Effect,"30 µM, 30.03 µM",-3.278%
CC(=O)N1CCC(CCc2ccnc(Nc3ccccn3)c2)CC1,Percent Effect,"30.3 µM, […]",18.19%
Cn1nc(C(=O)N2CCOCC2)c2c1CN(CC1CC1)C2.O=C(O)C(F)(F)F.O=C(O)C(F)(F)F,Percent Effect,"30.3 µM, […]",-90.45%
Cc1nccc(NCc2cncc3c2CCN(CC2CCOC2)C3)n1.Cl.Cl (stereo not drawn),Percent Effect,"30.3 µM, […]",-74.45%

# From ChEMBL document CHEMBL3988442, “University of Dundee, Small-Polar-MMV Screening Library” (2021)
